Compound activity from PubChem.
MazF activator – increases E. coli MazEF RNase cleavage of RNA | P0AE70 | FAM/BHQ RNA-DNA oligo cleavage fluorescence, 5 h | activation, % at 20 µM | hit rate 0.32% among 350,000; in the data active = activation above about 50%
Target sequence (P0AE70 whole entry, looked up): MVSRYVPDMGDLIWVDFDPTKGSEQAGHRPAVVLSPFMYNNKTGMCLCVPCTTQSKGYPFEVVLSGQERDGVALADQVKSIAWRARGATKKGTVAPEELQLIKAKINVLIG
CCHFV vOTU inh – CCHFV vOTU protease inhibition; hit rate 0.55% among 370,000; AID 651958; Pep-AMC fluorescence; inhibition, % at 11.5 µM; also: 0% = vehicle wells with enzyme and 100% = no enzyme wells
FBA Mtb inh – inhibitors of M. tuberculosis fructose-bisphosphate aldolase; P9WQA3; purified M. tuberculosis FBA, fluorescence read-out; inhibition, % at 1 µM; hit rate 2.3% among 360,000; AID 588726; in the data active = inhibition above about 27%;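 also: 0% = vehicle and 100% = reference inhibitor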
Mtb betalactam – beta-lactam sensitization of Mtb H37Rv. M. tuberculosis H37Rv growth with meropenem, percent inhibition. inhibition, % at 25 µM. hit rate 0.27% among 330,000; call rule not given here;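 also: growth measured after seven days incubation then overnight dye step; 0% = bacteria only wells and 100% = bacteria with antibiotic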
GDH-TPI inh – inhibits GDH-TPI coupling enzymes, artifact for Mtb FBA screen. hit rate 1.2% among 360,000. inhibition, % at 4.8 µM. GDH-TPI coupled enzyme counterscreen, NADH absorbance;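 also: 0% = DMSO wells and 100% = wells lacking the enzyme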
* hit, by the source's call; ? = inconclusive; . = no result shown; + = active, no number; ! = not active in a repeat. Only some compounds are listed: those with a hit (about 4% of all), similar ones and a draw of the others. Rule as the data show it, unless noted: active = inhibition above about 30%; inactive = the rest.

SMILES	MazF activator	CCHFV vOTU inh	FBA Mtb inh	Mtb betalactam	GDH-TPI inh
C=CCn1c(=O)/c(=C/c2ccc(Cl)cc2)s/c1=C(\C#N)c1nnc2n1CCCCC2	-4	-11	-2	.	33*
Cc1noc(/C=C/N(C)C)c1S(=O)(=O)N1CCC(C(=O)O)CC1	2	-4	0	-3	21
N=c1oc2ccc3ccccc3c2cc1-c1nnc2n1CCCCC2	-2	-318	+	2	18
CCCCN1CC[C@H](C)Oc2cc(Br)ccc2S1(=O)=O	.	17	.	.	.
c1ccc2nc3ccccc3nc2c1	-22	-10	4	2	4
COc1cccc(/C=C2\SC(=O)N(CCC(=O)NC3CCS(=O)(=O)C3)C2=O)c1 (stereo not given)	2	13	-3	-1	27
CSc1ccc(CN2CCN(C(=O)Cc3ccccc3)CC2)cc1	5	4	2	-5	31*
CCOC(=O)c1cc2ccc(OC)cc2oc1=O	0	-219	+	12	43*
COCCN1C=C(C(=O)OC)C(c2ccc(Cl)cc2)C(C(=O)OC)=C1	3	-268	+	-8	9
Cc1cc(=O)oc2cc(OCC(=O)NCc3ccccn3)ccc12	0	0	14	4	6
NS(=O)(=O)c1ccc(N/N=C/c2ccc[nH]2)c([N+](=O)[O-])c1	5	23	-8	4	73*
Cc1ccc(/C=N/NC(=O)c2nnn(-c3nonc3N)c2-c2ccc3c(c2)OCO3)s1	4	5	0	-3	47*
O=C(N/N=C/c1ccc2c(c1)OCO2)c1ccc(NC(=O)c2ccccc2Cl)cc1	8	4	2	-4	35*
CC(=O)c1ccc(N2CCN(C(=O)c3cc(-c4cccnc4)nc4ccc(Br)cc34)CC2)cc1	-4	-11	1	44	46*
Cc1ccc(N(C)S(=O)(=O)c2cccc(C(=O)Oc3ccc4c(C)cc(=O)oc4c3)c2)cc1	-7	-194	131*	-3	2
CCOC(=O)[C@]12CCCC=C1N(Cc1ccc(OC)cc1)C(=O)[C@@H]2CC(=O)NCc1cccc2ccccc12	.	9	.	.	.
Cn1c(=O)c2[nH]c(-c3ccccc3)c(O)c2n(C)c1=O	+	1	-3	3	15
O=C(NCc1cccnc1)/C(=C/c1ccc(-c2ccc(Cl)cc2)o1)S(=O)(=O)c1ccccc1	-5	-8	5	99	40*
Cc1ccc(CNc2nc(N)c([N+](=O)[O-])c(NCCO)n2)cc1	-2	15	-3	-3	52*
Cc1cc(=O)oc(C)c1C(=O)NCc1c(F)cc(F)cc1F	-1	-9	-1	.	36*
CC1(C)CC(=O)C(C=Nc2ccccc2)=C(O)C1	2	12	-1	11	27
CCOC(=O)[C@]12CCCC3=C1N(CCC3)C(=O)[C@@H](CC(=O)NCCC(C)C)C2	.	1	.	.	.
CC(=O)OC[C@H]1O[C@@H](Oc2cc(O)cc3oc(-c4ccc(O)cc4)cc(=O)c23)[C@H](O[C@@H]2O[C@@H](C)[C@H](O)[C@@H](O)[C@H]2O)[C@@H](O)[C@@H]1O	2	13	13	10	33*
COC(=O)C1=C(C)NC2=C(C(=O)CCC2)C1c1ccc(-c2ccsc2C(=O)OC)o1 (stereo not given)	2	-4	2	-7	50*
COCc1[nH]nc2c1C(c1ccc3c(c1)OCO3)N(c1ccc(OC)cc1)C2=O (stereo not given)	.	-4	.	.	.
SMILES	MazF activator	CCHFV vOTU inh	FBA Mtb inh	Mtb betalactam	GDH-TPI inh
COC(=O)C1CN(Cc2ccccc2)CCS(=O)(=O)N1Cc1cn(Cc2cccc(Cl)c2)nn1 (stereo not given)	.	5	.	.	.
O=C(NC1CCCCN(Cc2ccc(OC(F)(F)F)cc2)C1=O)c1ccc(F)c(F)c1 (stereo not given)	.	14	.	.	.
O=CNc1cc(-c2ccsc2)cn2c(-c3ccccc3)cnc12	.	0	-1	.	8
O=C(CCc1ccc(Oc2cc([N+](=O)[O-])cc([N+](=O)[O-])c2)cc1)N1CCCCCC1	-6	3	4	97	11
CCN(C)C(=O)CN1C(=O)C2CCCCN2C(=O)c2ccccc21 (stereo not given)	.	-3	.	.	.
Cc1cccc(C(=O)N=c2c(C#N)cc3c(=O)n4cccc(C)c4nc3n2Cc2ccco2)c1	54*!	-194	168*	-4	8
COc1ccc(S(=O)(=O)Nc2ccc(O)c3ccccc23)cc1	-2	82*	1	30	20
Cc1csc2ncc(C(=O)N3c4ccccc4CC3C)c(=O)n12 (stereo not given)	3	20	5	6	42*
CCCCNS(=O)(=O)/C=C/c1ccccc1CCNC(=O)OC(C)(C)C	.	1	.	.	.
Cc1noc(/C=C/c2ccco2)c1S(=O)(=O)N1CCC(C(=O)NCc2ccco2)CC1	-13	26	1	-1	34*
N#C/C(C(=O)N1CCCCC1)=C1\Nc2ccccc2S1	5	17	-2	81	54*
CCc1cc(=O)oc2cc(C)cc(OCC(=O)NCC3CCC(C(=O)O)CC3)c12 (stereo not given)	5	-4	19	-3	0
Cc1ccc(-c2nnc(SCC(=O)Nc3ccc(OCc4ccccc4)cc3)n2-c2ccc(Cl)cc2)cc1	.	-2	.	.	.
